# The full list was thinned out, with hits kept by preference.
# TTR transcr act: increases transthyretin transcription; SH-SY5Y TTR promoter Gaussia luciferase, luminescence; 100% = recombinant luciferase protein wells; activation, % at 16.7 µM; hit rate 1.3% among 92,000;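 active means activation above the mean of all tested compounds plus 3 SD, cut at about 9.5% in these data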;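 further: cells exposed to compounds for one day before reading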
# HuH7 TTR inh: HuH7 TTR transcription inhibition, counter-screen. HuH7 TTR promoter-Gaussia luciferase reporter, luminescence. inhibition, % at 16.7 µM. hit rate 4% among 1,100. shares compounds with TTR transcr act;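 active means average inhibition above the solvent-only control wells' mean plus 3 SD, cut at about 15% in these data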;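 further: inhibitors lower well luminescence so higher value means more inhibition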
# TTR act confirm: confirmation of human transthyretin transcription activators | shares compounds with TTR transcr act | activation, % at 16.7 µM | AID 1117280 | 1,100 tested, under 10 active | SHSY5Y TTR promoter Gaussia luciferase, luminescence; 100% = purified Lucia enzyme wells, no cells;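 active means mean activation above a set limit taken from the earlier primary screen, cut at about 11% in these data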
# A number is an active result; – = inactive.
SMILES,TTR transcr act,others
Cc1ccccc1Cn1ccc2ccc(-c3ccc4ccn(Cc5ccccc5)c4c3)cc21,–,
FC(F)(F)c1cccc(CNc2ncccc2-c2nc3cc(Cl)ccc3o2)c1,–,
CC(O)C(=O)N/N=C/c1cccc2ccccc12 (stereo unspecified),–,
CC(C)CNC(=O)CSc1nnc2ccccn12,11.5,HuH7 TTR inh=–;TTR act confirm=12.0
Cc1ccccc1NC(=O)C(Cl)=C(Cl)Cl,–,
COC(=O)c1ccccc1NC(=O)c1nc2nc(C)cc(C(F)F)n2n1,9.8,HuH7 TTR inh=–;TTR act confirm=–
CC(C)=CCC/C(C)=C/CC/C(C)=N/O,–,
CCN(C[C@H]1N[C@@](Cc2ccccc2)(C(=O)OC)[C@H]2C(=O)N(Cc3ccccc3)C(=O)[C@@H]12)C(=O)c1ccccc1,–,
Cc1cccc(NC(=O)c2ccccc2NC(=O)CCC(=O)O)c1,–,
Cc1cc(NC(=O)CCOc2ccc(F)cc2)no1,–,
Cc1cccc(N2CCN(C(=O)Cn3cccc3C(=O)c3ccccc3)CC2)c1C,–,
Cc1ccc(S(=O)(=O)N2C[C@@H]3[C@H]4CC[C@H](C4)[C@@H]3[C@@H](C)[C@@H]2c2ccn(Cc3ccccc3)c2)cc1,–,
COc1ccc(OC)c(S(=O)(=O)n2nc(-c3ccccc3)cc2N)c1,–,
CC(C)(O)[C@@H]1Cc2c(ccc3ccc(=O)oc23)O1,–,
COC(=O)[C@@]12CCCCN1[C@H](c1ccc(SC3CCCCC3)cc1)[C@@H]1C(=O)N(C)C(=O)[C@@H]12,17,HuH7 TTR inh=–;TTR act confirm=–
O=C(Nc1ccc(-c2cnco2)cc1)c1ccc(Cl)cc1,–,
C#Cc1ccc(C(=O)Nc2cc(C(N)=O)ccc2N2CCOCC2)cc1,–,
CCOc1ccc(N(C(C)=O)c2nc(C)cc(C)c2C#N)cc1,19,HuH7 TTR inh=–;TTR act confirm=–
Cc1cccc2cc(C(c3nnnn3Cc3ccc4c(c3)OCO4)N3CCCC3)c(=O)[nH]c12 (stereo unspecified),10.6,HuH7 TTR inh=–;TTR act confirm=–
CCOC(=O)N1CCN(CC(=O)Nc2nnc(C(F)(F)F)s2)CC1,–,
CCOc1ccc(NC(=O)C/C(C)=N/NC(=O)Cc2ccc(Cl)cc2)cc1,–,
CCN(Cc1ccccc1)C(=O)COc1cc(=O)n(CC)c2ccccc12,–,
O=C(NNc1cc(N2CCOCC2)nc(N2CCOCC2)n1)c1ccc(Cl)c(Cl)c1,–,
Cc1ccc(-n2c(CNc3cccc(Cl)c3)n[nH]c2=S)cc1,–,
CCOc1ccc(CN(C)Cc2cc(=O)oc3cc(C)c(Cl)cc23)cc1,–,
SMILES,TTR transcr act,others
CCc1ccccc1NC(=O)CNC(=O)c1ccc(OCc2cn3ccccc3n2)cc1,–,
Cn1nnnc1NCc1cccc(Cl)c1,–,
c1ccc2oc(-c3ccc(Nc4nc(N5CCOCC5)nc(N5CCOCC5)n4)cc3)nc2c1,10.4,HuH7 TTR inh=–;TTR act confirm=–
COCCCN1C(=O)C(CC(=O)NCCN2CCOCC2)CC(C(=O)N(C(C)C)C(C)C)=C1C (stereo unspecified),–,
Cc1nc(C(=O)NNC(=O)Nc2ccc(Cl)cc2)cs1,–,
O=C/C(=C\Nc1ccc(Br)cc1)c1nc2ccccc2o1,–,
O=C(CN1C(=O)N/C(=C\c2ccccc2OCc2ccc(C(=O)O)cc2)C1=O)Nc1ccc(F)cc1,–,
CCc1nc(SCc2ccc([N+](=O)[O-])cc2)n[nH]1,–,
Cc1cc(NC(=O)CSc2nc3ccsc3c(=O)n2NC(=O)c2ccccc2)no1,–,
Cc1cc(C)nc(SCCC(=O)Nc2cccc3ccccc23)n1,13,HuH7 TTR inh=–;TTR act confirm=–
O=C(Nc1ccc(F)cc1)N(Cc1cccs1)Cc1cc2cc3c(cc2[nH]c1=O)OCO3,27.5,HuH7 TTR inh=–;TTR act confirm=–
CC(C)n1nnnc1-c1cccc(Cl)c1,12,HuH7 TTR inh=–;TTR act confirm=–
COc1cc(/C=C/C(=O)O)cc(S(=O)(=O)NNC(=O)c2cc(C)oc2C)c1OC,–,
Cc1ccc(S(=O)(=O)NCCC(=O)Nc2nnc(C)s2)cc1,–,
Cc1ccc(NC(=O)C2CC(=O)N(CCc3ccccc3)C2)cc1Cl (stereo unspecified),–,
c1ccc(C2C3=C(Nc4ncnn42)c2ccccc2CCC3)cc1 (stereo unspecified),–,
O=C(Nn1c(Cc2cccs2)nc2ccccc2c1=O)c1ccc(F)c(F)c1,–,
CC(C)(C)Nc1nc(Cl)nc(Nc2ccccc2)n1,–,
COC(=O)[C@@]12C[C@@H](CC(=O)N3CCCCC3)C(=O)N(Cc3ccccc3)C1=CCC(C)(C)C2,–,
CCOC(=O)Cn1c(=O)oc2cc(S(=O)(=O)N(CCN(C)C)Cc3ccccc3)ccc21,–,
Cc1cc2c(cc1C)CSC(c1ccccc1OC(=O)C(C)C)SC2,–,
Cc1ccc(C(=O)Nc2ccn(Cc3ccc(F)cc3)n2)o1,–,
COc1cc2c(cc1OC)C(c1cccc(F)c1)CC(=O)N2 (stereo unspecified),18,HuH7 TTR inh=–;TTR act confirm=–
CCOc1ccc(NC(=O)Nc2ccc3c(c2)nnn3C)cc1,–,
CCCCn1c2c(cc(C(=O)OC)c1=O)C(=O)CCC2,23.5,HuH7 TTR inh=–;TTR act confirm=–
SMILES,TTR transcr act,others
COc1ccc(CCNC(=O)Cn2cnc3c(nnn3Cc3ccccc3F)c2=O)cc1OC,21.8,HuH7 TTR inh=–;TTR act confirm=–
C[C@@]12C(=O)N(CCO)CC(=O)N1[C@H](/C=C/c1ccccc1)[C@@H]1C(=O)N(c3ccccc3)C(=O)[C@@H]12,23,HuH7 TTR inh=–;TTR act confirm=–
Nc1c(C(=O)Nc2ccccc2F)sc2nc(-c3ccco3)ccc12,–,
COc1ccc(-c2c3c(nc4sc5c(=O)[nH]c(C)nc5c24)CCC3)cc1,16,HuH7 TTR inh=–;TTR act confirm=–
CCOC(=O)N1CCN(c2c(NCCN3CCN(Cc4ccccc4)CC3)c(=O)c2=O)CC1,–,
CC1(C)Oc2ccc3ccc(=O)oc3c2C[C@H]1O,–,
CC(C)NC(=O)C1(N2C(=O)c3ccccc3C2=O)CCCC1,–,
CCN(C(=O)COC(=O)/C=C/c1cnc2ccccc2n1)C1CCS(=O)(=O)C1 (stereo unspecified),–,
Cc1ccc(S(=O)(=O)NC(=O)Nc2nnc(C3CC3)s2)cc1,–,
Nc1ccc(OC(=O)Nc2ccc(O)cc2)cc1,–,
Cc1cccc(NC(=O)CN(CC2CCCO2)C(=O)c2oc3ccc(F)cc3c2C)c1C (stereo unspecified),–,
Cc1ccc(-c2c3c(nc4sc(C(N)=O)c(N)c24)CCCC3)o1,–,
CCCn1c(SCC(=O)N2CC(=O)Nc3ccccc32)nc2ccccc21,–,
CC1(C)Oc2ccc3ccc(=O)oc3c2-c2cn[nH]c21,10,HuH7 TTR inh=–;TTR act confirm=–
CC(C)CCNC(=O)CNC(=O)c1cccs1,–,
COc1cc(Cl)ccc1OCc1cc(C(=O)N2CCCCC2c2cccnc2)no1 (stereo unspecified),–,
Cc1ccc(Nc2n[nH]c(=S)s2)cc1F,–,
COc1ccccc1N1CCN(C2CCCCC2NS(=O)(=O)c2ccccc2)CC1 (stereo unspecified),–,
COc1ccc(C(=O)NNC(=O)CSc2nc3c(c(=O)n(C)c(=O)n3C)n2C)cc1,–,
CC1Cc2ccccc2N1S(=O)(=O)c1cccc(C(=O)c2nccn2C)c1 (stereo unspecified),–,
N#CCCN(C(=O)COc1ccc(Br)cc1F)c1ccc(F)cc1,–,

# Screening data deposited in PubChem by The Scripps Research Institute Molecular Screening Center.
